12-LOX inh = ALOX12 (human) lipoxygenase inhibition. Potency, µM (titrated, usually from 108 µM), inactives show at the highest dose activity change, negative = inhibition, hits mostly inhibitors. AID 1671190. P18054. hit rate 1.1% among 580,000. purified 12hLO, xylenol orange hydroperoxide absorbance; note: potency is the fitted concentration of half-maximal effect
Target sequence (P18054 whole entry, looked up): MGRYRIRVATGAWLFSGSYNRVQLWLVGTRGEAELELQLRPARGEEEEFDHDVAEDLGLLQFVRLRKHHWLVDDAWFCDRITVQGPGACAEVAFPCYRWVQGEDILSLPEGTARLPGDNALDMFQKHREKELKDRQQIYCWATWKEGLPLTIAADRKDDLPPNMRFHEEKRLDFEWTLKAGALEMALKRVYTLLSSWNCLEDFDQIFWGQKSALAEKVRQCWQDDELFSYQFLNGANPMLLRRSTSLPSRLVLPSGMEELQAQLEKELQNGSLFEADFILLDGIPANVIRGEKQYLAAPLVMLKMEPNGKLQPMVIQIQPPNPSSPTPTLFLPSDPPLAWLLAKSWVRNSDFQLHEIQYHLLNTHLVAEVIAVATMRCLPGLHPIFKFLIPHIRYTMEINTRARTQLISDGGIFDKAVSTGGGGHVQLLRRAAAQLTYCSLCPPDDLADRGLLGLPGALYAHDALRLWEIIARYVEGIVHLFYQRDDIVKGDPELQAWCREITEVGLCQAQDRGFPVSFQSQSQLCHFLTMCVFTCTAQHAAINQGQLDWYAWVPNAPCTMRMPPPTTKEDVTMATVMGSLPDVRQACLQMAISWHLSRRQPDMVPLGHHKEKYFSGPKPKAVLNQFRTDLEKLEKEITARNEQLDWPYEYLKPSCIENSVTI
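Hydroperoxide product was detected by ferrous iron/xylenol orange as the 573 to 405 nm absorbance ratio. Arachidonic acid at 40 uM (final) was turned over for 30 min at room temperature by 150 nM human 12hLO, pH 7.0 Hepes buffer, after 15 min compound preincubation.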
DT40 TDP1 CPT = growth inhibition of DT40 Tdp1-/-;hTDP1 cells with camptothecin (screen for TDP1 inhibitors); AID 686979; chicken DT40 Tdp1-/-;hTDP1 cells + 20 nM CPT, ATP luminescence, 48 h; hit rate 12% among 420,000; Potency, µM (series often up to 46.2 µM), for inactives: at the top dose activity change, negative = growth inhibition, usual class: inhibitors; note: potency is the fitted concentration of half-maximal effect; nearly all actives have a fitted effect of over 55% in size
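Cell growth measured by CellTiter-Glo luminescence after a minimum 48 h, 37 C compound exposure with 20 nM CPT in Tdp1-knockout DT40 cells stably expressing hTDP1, seeded 400/well; qHTS titration format.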
HT1080 IDH1KD tx = kills HT-1080 cells with IDH1 knockdown; HT-1080 IDH1 knockdown viability, ATP luminescence, 48 h; hit rate 2% among 360,000; Potency, µM (doses to about 46.1 µM), for the others: at the highest dose activity, negative = toxicity, actives largely listed as cytotoxic;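 note: potency is the fitted concentration of half-maximal effect; 0% = DMSO wells and -100% = cell-free medium wells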
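Cytotoxicity counter-line: IDH1KD HT-1080, 48 h, CellTiter-Glo. Curves classed by r2, magnitude and activity.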
IL-1B inflam inh = blocks inflammasome-driven IL-1 beta release; THP-1 LPS/ATP IL-1B secretion, AlphaLISA, 16 h; stronger effect = lower value; activity change, % at 57.5 µM; hit rate 4.7% among 360,000; in the data active = activity change below about -50%; inconclusive = mostly about -30% to -49%
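THP-1 cells pretreated 1 hr with compounds (up to 57.5 uM final), then stimulated with LPS (250 ng/mL final) plus ATP (1.25 mM final); secreted IL-1B measured by AlphaLISA after 16 hr, decreased signal indicating inhibition.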
HT1080NT lethal = kills 2HG-producing HT-1080-NT fibrosarcoma cells | hit rate 1.6% among 360,000 | HT-1080-NT fibrosarcoma viability, CellTiter-Glo ATP luminescence, 48 h | Potency, µM (series often up to 46.1 µM), without a hit: top-dose activity, negative = less viability, usual class: cytotoxic | AID 686970;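 note: NT is the 2HG producing partner of a matched IDH1 knockdown line; potency is the fitted concentration of half-maximal effect; 0% = DMSO-treated cells and -100% = media-only wells without cells; nearly all actives have a fitted effect of over 55% in size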
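Read-out is CellTiter-Glo luminescence after 10 minutes at room temperature, following 48 hours' compound treatment of HT-1080-NT cells (750 cells/well, RPMI, 5% FBS, 37 degrees C).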
TDP1 cell noCPT = qHTS for Inhibitors of human tyrosyl-DNA phosphodiesterase 1 (TDP1): qHTS in cells in absence of CPT. DT40 Tdp1-/- hTDP1 cells, no CPT, ATP luminescence, 48 h. Potency, µM (series often up to 46.2 µM), inactives show top-dose activity change, negative = growth inhibition, most hits filed as inhibitors. hit rate 15% among 420,000; note: potency is the fitted concentration of half-maximal effect; nearly all actives have a fitted effect of over 55% in size
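Compound effects on proliferation are scored in DT40 Tdp1-/-;hTDP1 cells in the absence of CPT. ATP levels (CellTiter-Glo luminescence) are recorded after a ≥48 hr, 37 °C incubation.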
* hit, by the source's call; u = inconclusive; x = not tested or not shown; [ ] = another dose, or the depositor's remark. This excerpt belongs to a sample that is enriched for hits. Unless noted, calls come from the whole dose curve; as a rule, active = well fitted curve in the direction sought with a large enough effect; inconclusive = small, poorly fitted or top-dose-only effect, or another doubt; inactive = no such curve, though single readings can be large; an effect the other way counts as inactive or inconclusive. Unless noted, % is set by controls: 0 for no effect and ±100 for the full control effect.

SMILES	12-LOX inh	DT40 TDP1 CPT	HT1080 IDH1KD tx	IL-1B inflam inh	HT1080NT lethal	TDP1 cell noCPT
O=C(CC1(O)C(=O)N(Cc2cccc3ccccc23)c2ccccc21)c1cccnc1 (stereo not drawn)	u	0.92µM*	10µM*	30	u	0.82µM*
Cc1ccc(C(=O)CC(=O)c2cccc(F)c2)c(O)c1	9%	7.3µM*	u	62	u	6.5µM*
CC(=O)c1ccc(NC(=O)c2cc3sccc3n2Cc2ccc(Cl)cc2)cc1	0%	16µM*	x	x	x	16µM*
Cc1ccc(-n2nc3c(N4CCCC(C(=O)NCCc5ccccc5)C4)nnc(C)c3c2C)cc1 (stereo not drawn)	-7%	16µM*	x	x	x	16µM*
CCOC(=O)c1ccc(NC(=O)c2sc(NC(=O)c3ccccc3)c(C(=O)OCC)c2C)cc1	27%	x	x	x	x	x
CCOc1ccc(CNC(=O)c2ccc3c(c2)c(C)c(C)n3C)cc1	-18%	u	x	x	x	u
CCCCN1C(=O)C(O)(CC(=O)c2c(C)cc(C)cc2C)c2ccccc21 (stereo not drawn)	-42%	x	x	x	x	x
COc1cccc(C2c3[nH]c4ccccc4c3C[C@H]3C(=O)N(c4ccccc4C(=O)NCCCN4CCOCC4)C(=O)N23)c1 (stereo partly drawn)	-18%	12µM*	-25%	28	u	13µM*
Cc1cccc(NC(=O)N(Cc2cc3cc(C)ccc3[nH]c2=O)CC2COCCO2)c1 (stereo not drawn)	12%	u	-17%	-73*	-22%	23µM*
COc1ccc(-c2cc(C(F)(F)F)nc(-n3ccnc3C)n2)cc1	-2%	u	-2%	0	-1%	21µM*
Cc1ccc(C(=O)N(C)C2CCCCC2)cc1I	-10%	x	x	x	x	x
CC1(C)CC(=O)c2sc(NC(=O)CN3CCCCC3)nc2C1	32µM*	-5%	16%	19	13%	-18%
CCN1CCCC1CNC(=O)c1cc(N)ccc1OC (stereo not drawn)	-98%	-5%	8%	-25	2%	-1%
CC(=O)Nc1ccccc1-c1ccccc1[N+](=O)[O-]	-7%	7%	-2%	-3	4%	-10%
Cc1ccc(-n2c(SCC(=O)NCC3CCCO3)nc3n[nH]c(C)c3c2=N)cc1Cl (stereo not drawn)	1%	9.2µM*	-11%[9.24 µM]	-18	-21%	9.2µM*
Cc1cc(NC(=O)c2cc3n(n2)C(C(F)(F)F)CC(c2ccc(Cl)c(Cl)c2)N3)no1 (stereo not drawn)	u	u	-19%	8	-11%	21µM*
CC(C)c1ccc(N(C(=O)CNC(=O)c2ccco2)C(C(=O)NC2CCCC2)c2cccnc2)cc1 (stereo not drawn)	3%	-5%	2%	-70*	1%	0%
C[C@H]1CN=C2N(CCNC(=O)CCC3CCCCC3)[C@H](Cc3ccc(O)cc3)CN21	-22%	u	-2%	-11	-3%	u
CC(C)(C)C(=O)N1c2ccccc2CCc2ccccc21	-15%	u	-10%	-9	-1%	u
Cc1nc(-c2ccc(C)c(N3CCN(C(=O)Nc4ccc(Br)cc4)CC3)c2)no1	-23%	u	x	x	x	21µM*
O=C(c1ccc(N2CCC(CO)C2)nc1)N1CCC(N2CCOCC2)CC1 (stereo not drawn)	45%	x	x	x	x	x
CCOC(=O)c1cc(-c2ccccc2)sc1NC(=O)COC(=O)c1ccc(Cl)c(S(N)(=O)=O)c1	x	-23%	25%	6	28%	u
CSc1ccccc1NC(=O)CN(C)C(c1ccccc1)c1ccccc1	-6%	x	x	x	x	x
C=CCOC(=O)C1=C(C)NC(SCC)=C(C#N)C1c1ccc(Cl)cc1 (stereo not drawn)	-22%	0.73µM*	8.2µM*	-26	9.2µM*	0.52µM*
CCOc1ccc(CCNC(=O)Cn2ccc3cc(S(=O)(=O)N4CCCCCC4)ccc32)cc1	-20%	21µM*	x	x	x	13µM*
SMILES	12-LOX inh	DT40 TDP1 CPT	HT1080 IDH1KD tx	IL-1B inflam inh	HT1080NT lethal	TDP1 cell noCPT
Cc1ccc(NC(=O)N2CCc3c(C(=O)NCCCN4CCCC4=O)cccc32)cc1	-14%	x	x	x	x	x
CC(=O)N1c2ccc(S(=O)(=O)N(C)Cc3ccccc3)cc2CC1C (stereo not drawn)	8%	-20%	8%	-15	14%	21µM*
CCOc1cc(C#N)c(NC(=O)c2ccccc2)cc1OCC	-13%	x	x	x	x	x
Cc1ccc(Nc2nc3ccccc3nc2NS(=O)(=O)c2ccccc2)cc1	-9%	x	x	x	x	x
CC1(C)CC(=O)c2c(O)cc(OCC(=O)Nc3ccc(S(N)(=O)=O)cc3)cc2O1	u	-29%	3%	-4	-6%	u
COc1cc(C#N)ccc1OC(C)C(=O)c1ccc(Cl)cc1 (stereo not drawn)	-15%	x	x	x	x	x
N#C/C(=C/c1ccc(N2CCCCC2)o1)c1cccc(F)c1	10µM*	10µM*	4µM*	-28	u	15µM*
Cc1ccccc1C1=CCN(c2ncc(NC(=O)c3ccc(Cl)cc3)cc2C(=O)O)CC1	41%	u	x	x	x	23µM*
N=C(N)c1cccs1	-3%	x	x	x	x	x
COc1ccc(-c2noc(CCC(=O)N3CCN(c4ccccc4OC)CC3)n2)cc1	0%	u	8%	0	4%	21µM*
CN(C)c1nc(-c2ccccc2)nnc1C(F)(F)F	0%	4%	5%[9.24 µM]	32	4%	9%
COc1ccc2c(CNCc3cccs3)c(C(=O)O)n(Cc3ccc(F)cc3)c2c1	0%	18µM*	x	x	x	9.2µM*
O=C(COC(=O)c1ccccc1)Nc1ncc([N+](=O)[O-])s1	40µM*	-2%	1%	-4	1%	u
CC(C)(C)c1ccc(C(=O)Nc2cccnc2)cc1	4%	u	-6%	-15	17%	u
O=C(Nc1ccc(F)cc1)c1ccn2nccc2c1	7%[176 µM]	x	x	x	x	x
Cc1cccc(/C=C/c2onc(C)c2S(=O)(=O)N2CCC(C(=O)N3CCC(C)CC3)CC2)c1	u	18µM*	9%	-22	24%	18µM*
Fc1ccc(Nc2nc(NC3CCCCCC3)nc3c2cnn3-c2ccccc2)cc1	-23%	x	x	x	x	x
CCOc1ccc(S(=O)(=O)Nc2cccc(-c3nnc4n3CCCCC4)c2)cc1	-4%	x	x	x	x	x
COc1ccccc1NC(=O)C1CCCN(c2ccc3nncn3n2)C1 (stereo not drawn)	-17%	x	x	x	x	x

Assay outcomes: PubChem, National Center for Advancing Translational Sciences (NCATS)
